The list is not random: actives were taken first. Their share in the collection is about 10%.
ROMK mod = ROMK potassium channel modulators, primary screen, cell-based, thallium flux, MLSMR library; B-score at 10 µM; Tet-inducible ROMK, thallium flux fluorescence; actives lie on both sides; 130,000 tested, 2% active; AID 1918, 2009; ATP-sensitive inward rectifier potassium channel 1 (Homo sapiens), P48048;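 active = signal ratio slope over the read window, or its plate-corrected B-score, at least 3 SD from the plate mean, either direction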;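 note: B-score of the F/F0 ratio slope over 7 to 12 s after thallium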
HCT116 bCat-KO = primary screen for growth suppressors in beta-catenin knockout HCT116 cells (colon tumor, human); HCT116 beta-catenin knockout viability, CellTiter-Glo, 60 h; active compounds read low; viability, % at 10 µM; 140,000 tested, 1.5% active; AID 818, 2007;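 active = viability at or under a set limit, the compound median less 4 SD, cut at about 6% in these data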;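 note: 0% = Hyamine 1622 control at 20 µM and 100% = untreated cell control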
PTEN del growth = growth suppression of PTEN-null HCT116, primary screen, cell-based, CellTiter-Glo; HCT116 PTEN-null viability, 60 h; active compounds read low; viability, % at 10 µM; 140,000 tested, 1.2% active; AID 827, 2007;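 active = viability at or below a set limit, 4 SD under the median of all tested compounds, cut at about 3.7% in these data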;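 note: PTEN knockout HCT116 line with beta catenin targeted HCT116 as companion control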
Insulin prom inh = inhibitors of insulin promoter-driven GFP, primary screen, imaging, TRM-6 cells (human fetal islet line), eGFP reporter, cell count; reporter expression induced with tamoxifen; inhibition, % at 2 µM; 130,000 tested, 0.9% active;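 active = inhibition above the mean plus 3 SD, with well images judged a real hit on visual review, cut at about 60% in these data, passing the limit was not always enough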
Lmaj promast = Leishmania major promastigote growth inhibition, primary screen; inhibition, % at 10 µM; 200,000 tested, 9% active; AID 1063, 2008; Leishmania major promastigotes, resazurin fluorescence viability; in the data active = inhibition above about 50%;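 note: promastigotes grown with compound for 44 hours at 28 °C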
p97 inhibitor = inhibitors of human p97 ATPase, primary screen, biochemical. AID 1481, 2009. recombinant p97 ATPase, Kinase-Glo ATP luminescence, 3 h. 220,000 tested, 0.42% active. inhibition, % at 8 µM. Transitional endoplasmic reticulum ATPase (Homo sapiens), P55072; in the data active = inhibition above about 15%;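 note: 0% = DMSO vehicle and 100% = wells lacking enzyme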
Target sequence (P55072 whole entry, looked up): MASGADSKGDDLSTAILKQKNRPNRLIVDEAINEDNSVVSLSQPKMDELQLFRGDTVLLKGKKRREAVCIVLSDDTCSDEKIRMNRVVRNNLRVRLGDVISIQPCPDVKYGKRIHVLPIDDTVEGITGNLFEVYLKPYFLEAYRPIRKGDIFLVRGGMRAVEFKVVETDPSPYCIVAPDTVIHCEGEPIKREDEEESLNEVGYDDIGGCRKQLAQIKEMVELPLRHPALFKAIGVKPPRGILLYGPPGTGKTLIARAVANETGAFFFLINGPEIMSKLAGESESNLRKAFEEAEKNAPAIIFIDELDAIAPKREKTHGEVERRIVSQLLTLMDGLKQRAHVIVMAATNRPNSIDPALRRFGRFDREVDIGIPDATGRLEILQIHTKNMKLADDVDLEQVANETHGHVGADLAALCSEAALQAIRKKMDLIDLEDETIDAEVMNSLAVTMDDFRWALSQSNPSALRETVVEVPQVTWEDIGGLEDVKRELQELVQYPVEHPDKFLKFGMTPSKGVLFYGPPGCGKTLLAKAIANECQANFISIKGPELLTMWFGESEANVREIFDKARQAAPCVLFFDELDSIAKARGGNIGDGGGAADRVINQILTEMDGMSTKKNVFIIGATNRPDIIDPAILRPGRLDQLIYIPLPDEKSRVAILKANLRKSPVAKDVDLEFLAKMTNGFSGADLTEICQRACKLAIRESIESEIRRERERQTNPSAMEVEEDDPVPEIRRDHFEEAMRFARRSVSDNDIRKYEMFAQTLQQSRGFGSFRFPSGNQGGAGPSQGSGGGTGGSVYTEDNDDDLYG
An asterisk follows results filed as active; . = no result given.

SMILES	ROMK mod	HCT116 bCat-KO	PTEN del growth	Insulin prom inh	Lmaj promast	p97 inhibitor
CC(C)OC(=O)CSc1nnc2c(n1)[nH]c1ccc(F)cc12	0.58	.	.	.	0	0
COc1ccc(-c2csc3nc(C)nc(N4CCN(c5ccc(C(C)=O)cc5)CC4)c23)cc1OC	-0.35	.	.	-29	18	-1
CC(C)c1ccccc1-n1c(SCC(=O)N2CCN(c3ccccc3)CC2)nnc1-c1cccnc1	.	56	57	6	96*	-2
N#Cc1cnn(-c2ccccc2)c1NC(=O)CN1CCN(c2ccccc2)CC1	.	.	.	.	.	1
CC(=O)OC(C(=O)NCc1ccc(F)cc1)c1ccccn1 (stereo unspecified)	.	87	91	24	-3	8
COc1ccccc1C1(CCNS(=O)(=O)c2ccc(C)cc2)CCOC(C(C)C)C1 (stereo unspecified)	.	38	27	.	83*	0
N#CC1=C(N)NC(SCc2ccccc2)=C(C#N)C12CCCC2	-1.1	76	80	6	26	-4
O=C(CNS(=O)(=O)c1ccc(Br)s1)N1CCC(N2CCCCC2)CC1	.	91	96	48	78*	7
CCOc1cc(CNCc2ccncc2)cc(Cl)c1OC	-0.17	91	106	-25	89*	1
COC(=O)c1ccc(CNC(=O)COC(=O)Cc2ccsc2)cc1	0.23	.	.	.	-3	1
O=C(NC(N1CCOCC1)C(Cl)(Cl)Cl)c1cc([N+](=O)[O-])cc([N+](=O)[O-])c1 (stereo unspecified)	.	.	.	-43	91*	0
CC(C)(C)[C@H]1C=C(C(=O)N2CCN(Cc3ccccc3)CC2)O[C@@H](OCc2ccc(CO)cc2)C1	.	.	.	.	18	2
COC(=O)c1ccc(CSc2nc3c(c(=O)n2-c2ccc(F)cc2)SCC3)o1	0.95	76	77	-3	100*	2
O=C(CN1CCN(c2ncc(C(F)(F)F)cc2Cl)CC1)N1CCN(c2ncc(C(F)(F)F)cc2Cl)CC1	-1.1	24	47	26	50*	-4
CC(=O)Nc1ccc(OC(=O)C(CCS(C)(=O)=O)N2C(=O)c3ccccc3C2=O)cc1 (stereo unspecified)	0.19	87	100	-361	91*	3
CC(=O)NC(=C(Cl)Cl)S(=O)(=O)c1ccccc1	0.48	.	.	-31	48	-1
O=C(NCc1cccnc1)c1ccc(Cl)c(S(=O)(=O)Nc2ccccc2C(=O)NCc2cccnc2)c1	0.4	.	.	-67	-15	1
CCSc1ccc(-c2cccc([N+](=O)[O-])c2)nn1	-0.34	.	.	.	2	-1
O=C(NCCn1cc(SCc2ccc(F)cc2)c2ccccc21)c1ccccc1F	1	51	53	-10	95*	0
Cc1c(NC(=O)CSc2nccn2C)c(=O)n(-c2ccccc2)n1C	-1	99	95	-18	-1	8
c1ccc(C2=Nc3ccccc3OC2)cc1	-0.38	71	65	-4	69*	8
CCOc1ccc(CCNC(=O)Cn2cccc2C(=O)c2ccccc2C)cc1OCC	0.046	92	91	-50	61*	-1
CCN1CCN(C(=S)c2ccc(OC)cc2)CC1	0.91	.	.	.	100*	0
N#C/C(=C\c1ccc(O)c([N+](=O)[O-])c1)C(=O)NCc1ccccc1	1.6	.	.	.	8	6
CC(O)CNCc1ccccc1C(F)(F)F (stereo unspecified)	0.3	.	.	.	-10	-1
SMILES	ROMK mod	HCT116 bCat-KO	PTEN del growth	Insulin prom inh	Lmaj promast	p97 inhibitor
COc1ccc(/C(N)=N/OC(=O)CN(C)S(=O)(=O)c2ccc(C)cc2)cc1	-0.39	.	.	.	1	-2
CC(C)(C)n1nnnc1C(c1ccccn1)N(Cc1ccccc1)Cc1ccc(Cl)cc1 (stereo unspecified)	-0.083	12	18	.	53*	-5
CC(C)(C)C(=O)/C=C(\N)c1ccncc1	.	53	57	-31	-10	3
COc1cc(C(=O)Nc2ccc3c(c2)Cc2cc(NC(=O)c4cc(OC)c(OC)c(OC)c4)ccc2-3)cc(OC)c1OC	.	41	46	.	-5	-4
Cc1cc(Cl)cc(Br)c1OCCCCn1cncn1	.	94	102	-272	93*	3
COc1cccc(C2C=C(Nc3ccccc3)C(=O)N2c2ccccc2)c1 (stereo unspecified)	0.5	92	77	-36	66*	3
CCC(=O)Nc1ccc(/C(C)=N/NC(=O)c2c(-c3ccccc3Cl)noc2C)cc1	0.053	103	111	35	96*	-2
O=C(c1ccc(Cl)cc1)C1CCCN(Cc2ccc(Oc3ncccn3)cc2)C1 (stereo unspecified)	-0.022	.	.	.	86*	-5
CCC(C)(C)NC(=O)c1ccc(Sc2nncn2C)c([N+](=O)[O-])c1	.	87	91	28	50*	2
CCOC(=O)c1cnc2ccc(OCC)cc2c1N(C)Cc1ccccc1	0.88	53	61	14	98*	-2
COc1ccc(OC)c(S(=O)(=O)N2CCC(C(=O)NCc3ccccc3)CC2)c1	-2	103	101	.	-2	2
Cc1nc(Cl)c2c(n1)N(CC(N)=O)C(=O)CO2	-0.46	98	96	.	-6	6
CC(=O)Nc1ccc(-c2nnc(SCc3c(C)cc(C)cc3C)n2C)cc1	0.59	92	86	.	76*	-4
Oc1ccc(C=NC2CCCCC2)c(O)c1	-0.36	.	.	7	-2	-5
CCN(CC)c1ccc(NC(=O)C2CC(=O)N(Cc3ccccc3)C2)cc1 (stereo unspecified)	1.2	.	.	38	5	-2
Cn1c(=O)oc2cc(S(=O)(=O)Nc3ccc4c(c3)OCO4)ccc21	.	74	82	18	66*	4
CCOC(=O)CSc1nc2cc(OC)ccc2cc1C#N	0.0064	19	28	94*	3	2
CCOC(=O)c1c(NC(=O)C2=C(C)NC(=S)NC2c2ccc(C)cc2)sc(C)c1C (stereo unspecified)	.	77	68	.	81*	5

Screening data from PubChem.
